This is an account of results in PubChem BioAssay.

Activity calls are given as the source filed them.

Test [1] concerns Plasmodium falciparum Sir2 (PF13_0152, Sir2A). Nature of the test: Plasmodium falciparum Sir2A binding compounds – biochemical, small-molecule microarray, 635 nm fluorescence, primary screen (AID 1098).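 Note: score merges spot fluorescence intensity with its signal-to-noise ratio.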 The note with it: fluorescence 635 nm, higher = more signal.
A short description of test [2]: probe aDKK1 binding to arrayed compounds – biochemical, biotinylated probe, 635/667 nm fluorescence, primary screen (AID 1099).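 Note: score merges 667nm spot fluorescence with signal to noise across triplicate slides.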 Particulars: small-molecule microarray, higher = more signal.
The nature of test [3]: probe aCHRDL2 binding to arrayed compounds – biochemical, biotinylated probe, 635/667 nm fluorescence, primary screen (AID 1100). Particulars: small-molecule microarray, higher = more signal.
Test [4] is described as follows: change in splice reporter luminescence, either direction, cell-based, HEK293, spliceosome inhibition project, primary screen (AID 1101).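 Note: HEK293 cells carrying a splicing-competent luciferase reporter gene; test concentration not given here.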 The note with it: HEK293 splicing luciferase reporter, 24 h, higher = more signal, called active from +8 up or from −8 down. A general note: In a reporter assay the amount or activity of a reporter protein is the signal.
The target in test [5] is Fibroblast growth factor 10 (Homo sapiens) (UniProt O15520). Nature of the test: compounds binding fibroblast growth factor 10 – biochemical, small-molecule microarray, 635 nm fluorescence, primary screen (AID 1102). The note with it: FGF10 binding, fluorescence 635 nm, higher = more signal.
Sequence of Fibroblast growth factor 10 (Homo sapiens) (O15520 whole entry, looked up): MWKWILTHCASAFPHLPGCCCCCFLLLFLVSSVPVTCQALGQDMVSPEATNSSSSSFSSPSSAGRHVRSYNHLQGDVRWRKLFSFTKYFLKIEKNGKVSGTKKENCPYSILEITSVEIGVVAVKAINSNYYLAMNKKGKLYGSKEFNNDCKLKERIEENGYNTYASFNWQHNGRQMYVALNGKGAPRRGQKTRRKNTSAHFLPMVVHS
Test [6] relates to glycogen synthase kinase-3 (GSK3A per assay name; protocol says GSK3B). Nature of the test: compounds binding glycogen synthase kinase-3 – biochemical, small-molecule microarray, 635 nm fluorescence, GSK3A, primary screen (AID 1103). Note: the record names both GSK3A and GSK3B. Particulars: fluorescence 635 nm, higher = more signal.
For test [7], the target named is Epidermal growth factor receptor (Homo sapiens) (UniProt P00533). The experiment in a line: compounds binding epidermal growth factor receptor – biochemical, small-molecule microarray, 635 nm fluorescence, primary screen (AID 1104).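 Note: score merges 667 nm emission intensity with spot signal to noise over triplicate slides.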 The note with it: EGFR binding, higher = more signal.
Sequence of Epidermal growth factor receptor (Homo sapiens) (P00533 whole entry, looked up): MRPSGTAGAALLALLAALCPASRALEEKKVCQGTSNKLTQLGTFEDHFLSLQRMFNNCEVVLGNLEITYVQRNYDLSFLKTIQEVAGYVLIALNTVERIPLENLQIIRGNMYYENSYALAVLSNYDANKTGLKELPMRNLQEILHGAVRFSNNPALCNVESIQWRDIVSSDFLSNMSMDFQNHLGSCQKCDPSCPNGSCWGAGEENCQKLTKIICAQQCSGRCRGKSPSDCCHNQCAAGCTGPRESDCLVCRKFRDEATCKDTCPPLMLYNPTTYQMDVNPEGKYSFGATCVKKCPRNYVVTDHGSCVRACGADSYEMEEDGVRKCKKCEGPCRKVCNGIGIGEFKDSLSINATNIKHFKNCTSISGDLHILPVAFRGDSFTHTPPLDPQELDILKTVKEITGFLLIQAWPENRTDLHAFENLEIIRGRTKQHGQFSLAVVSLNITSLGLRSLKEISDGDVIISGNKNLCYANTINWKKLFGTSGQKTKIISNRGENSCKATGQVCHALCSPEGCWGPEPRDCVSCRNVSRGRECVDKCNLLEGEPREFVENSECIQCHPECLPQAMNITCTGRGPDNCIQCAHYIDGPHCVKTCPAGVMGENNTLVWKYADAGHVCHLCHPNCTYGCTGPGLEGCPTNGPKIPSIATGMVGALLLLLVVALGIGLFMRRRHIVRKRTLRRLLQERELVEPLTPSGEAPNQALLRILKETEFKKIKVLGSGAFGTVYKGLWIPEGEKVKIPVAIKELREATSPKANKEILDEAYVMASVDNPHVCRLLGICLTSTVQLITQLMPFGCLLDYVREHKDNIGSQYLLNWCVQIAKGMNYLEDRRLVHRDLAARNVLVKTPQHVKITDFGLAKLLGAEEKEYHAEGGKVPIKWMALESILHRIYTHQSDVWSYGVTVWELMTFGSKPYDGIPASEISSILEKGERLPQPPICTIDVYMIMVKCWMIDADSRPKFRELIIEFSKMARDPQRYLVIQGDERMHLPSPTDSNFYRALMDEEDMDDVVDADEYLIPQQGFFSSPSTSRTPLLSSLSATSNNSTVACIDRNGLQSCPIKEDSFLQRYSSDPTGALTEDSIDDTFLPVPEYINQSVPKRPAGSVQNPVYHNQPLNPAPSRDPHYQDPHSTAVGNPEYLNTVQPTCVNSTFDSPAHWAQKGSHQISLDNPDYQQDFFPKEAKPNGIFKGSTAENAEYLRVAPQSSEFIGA
For test [8], the target named is Follistatin-related protein 3 (Homo sapiens) (UniProt O95633). Nature of the test: compounds binding follistatin-related protein 3 – biochemical, small-molecule microarray, 635 nm fluorescence, primary screen (AID 1105).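 Note: score merges emission near 667 nm and signal to noise per printed spot across three slides.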 The note with it: FSTL3 binding, higher = more signal.
Sequence of Follistatin-related protein 3 (Homo sapiens) (O95633 whole entry, looked up): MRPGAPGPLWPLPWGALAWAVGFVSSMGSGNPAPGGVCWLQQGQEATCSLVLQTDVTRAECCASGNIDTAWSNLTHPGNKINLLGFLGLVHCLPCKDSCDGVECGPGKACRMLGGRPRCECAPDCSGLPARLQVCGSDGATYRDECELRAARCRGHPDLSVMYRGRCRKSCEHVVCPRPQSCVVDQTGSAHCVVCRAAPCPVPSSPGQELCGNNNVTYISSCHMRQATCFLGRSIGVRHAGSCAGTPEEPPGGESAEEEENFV
The target of test [9] is Dickkopf-related protein 1 (Homo sapiens) (UniProt O94907). The experiment in a line: small molecules binding DKK1 protein – biochemical, small-molecule microarray, 635 nm fluorescence scan, primary screen (AID 1106).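 Note: score merges emission near 667 nm with signal to noise over three replicate slides.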 Particulars: higher = more signal.
Sequence of Dickkopf-related protein 1 (Homo sapiens) (O94907 whole entry, looked up): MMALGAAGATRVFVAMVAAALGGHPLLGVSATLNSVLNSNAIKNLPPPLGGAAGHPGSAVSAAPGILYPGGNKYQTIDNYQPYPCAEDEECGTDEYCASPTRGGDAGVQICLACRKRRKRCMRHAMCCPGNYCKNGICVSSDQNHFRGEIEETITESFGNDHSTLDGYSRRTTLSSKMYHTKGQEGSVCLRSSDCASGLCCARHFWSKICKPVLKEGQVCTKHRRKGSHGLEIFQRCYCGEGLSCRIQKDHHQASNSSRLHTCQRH
Test [10] relates to Inhibin beta A chain (activin A). Nature of the test: small molecules binding activin A – biochemical, small-molecule microarray, 635 nm fluorescence scan, primary screen (AID 1107).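 Note: mouse activin A protein probed at 4.33 µg/mL on printed slides; score merges bound-protein fluorescence near 667 nm with spot signal-to-noise.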 Particulars: INHBA, higher = more signal.
The subject of test [11] is Human papillomavirus type 1a protein E7 (residues 44-93). Nature of the test: small molecules binding HPV E7 44-93 – biochemical, small-molecule microarray, residues 44-93, 635 nm fluorescence, primary screen (AID 1108).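 Note: E7 fragment applied at 1 µg/mL in TBST for 1 h at 4 C; score combines spot fluorescence with its signal to noise ratio.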 The note with it: fluorescence 635 nm, higher = more signal.
Test [12] can be described thus: hepatitis C replication reporter changes, two-sided – Huh7 cells, luciferase reporter, HCV replication inhibitor project, primary screen (AID 1109).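 Note: huh7 hepatoma cells harbouring a luciferase neomycin HCV replicon reporter; luciferase luminescence as measure of HCV replicon replication; test concentration not given here.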 The note with it: Huh7 HCV replicon luciferase reporter, 48 h; higher = more signal.
Test [13] deals with Left-right determination factor 2 (Homo sapiens) (UniProt O00292). Nature of the test: small molecules binding LEFTY2 protein – biochemical, small-molecule microarray, 635 nm fluorescence scan, primary screen (AID 1110). The note with it: higher = more signal.
Sequence of Left-right determination factor 2 (Homo sapiens) (O00292 whole entry, looked up): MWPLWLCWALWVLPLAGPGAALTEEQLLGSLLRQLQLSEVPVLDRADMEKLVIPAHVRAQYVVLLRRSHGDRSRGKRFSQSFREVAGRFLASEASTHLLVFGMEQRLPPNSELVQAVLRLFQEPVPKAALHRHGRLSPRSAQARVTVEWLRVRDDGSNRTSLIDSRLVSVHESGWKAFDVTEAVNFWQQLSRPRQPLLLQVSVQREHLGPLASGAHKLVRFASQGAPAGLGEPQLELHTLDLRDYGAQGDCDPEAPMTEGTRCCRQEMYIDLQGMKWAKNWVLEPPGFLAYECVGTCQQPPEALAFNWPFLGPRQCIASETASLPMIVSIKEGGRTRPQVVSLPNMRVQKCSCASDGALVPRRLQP
The target of test [14] is Calmodulin-1 (Homo sapiens) (UniProt P0DP23). Nature of the test: small molecules binding calmodulin-1 with EGTA – biochemical, small-molecule microarray, Cy5-labelled CALM1, profiling panel (AID 1111).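 Note: labelled calmodulin applied in Tris saline Tween buffer holding calcium plus EGTA and DTT.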 The note with it: Cy5-CALM1 binding fluorescence, higher = more signal.
Test [15] shares this target. Nature of the test: small molecules binding Ca-loaded calmodulin-1 – biochemical, small-molecule microarray, Cy5-labelled CALM1, plus calcium, artefact control for SMM control-protein annotation, profiling panel (AID 1112).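 Note: score merges spot fluorescence with signal to noise from triplicate slides.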 The note with it: Cy5-CALM1 binding fluorescence, higher = more signal.
Test [16] is described as follows: probe aWnt5a binding to arrayed compounds – biochemical, biotinylated probe, 635/667 nm fluorescence, primary screen (AID 1113).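 Note: score merges 667 nm fluorescence intensity with signal-to-noise per printed feature.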 The note with it: small-molecule microarray, higher = more signal.
A short description of test [17]: probe aShh binding to arrayed compounds – biochemical, biotinylated probe, 635/667 nm fluorescence, primary screen (AID 1114).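 Note: probe is biotin-labelled aShh protein from a stem cell growth factor screen; measures binding of labelled protein to compounds printed on the slide; score merges feature fluorescence at 667 nm with signal-to-noise.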 Particulars: small-molecule microarray, higher = more signal.
Test [18] is described as follows: probe aNog binding to arrayed compounds – biochemical, biotinylated probe, 635/667 nm fluorescence, primary screen (AID 1115).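 Note: probe is biotinylated aNog protein used at 0.15 µg/mL for 1 h at 4 C; z-score combines 667 nm fluorescence of each spot with its signal to noise.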 The note with it: small-molecule microarray, higher = more signal.
The target of test [19] is Torsin-1A-interacting protein 1 (Homo sapiens) (UniProt Q5JTV8). Nature of the test: compound microarray binding of lysate hLAP1 – cell lysate, small-molecule microarray, COS7 lysate, 635/667 nm fluorescence, primary screen (AID 1116). Particulars: 635 nm fluorescence, higher = more signal.
Sequence of Torsin-1A-interacting protein 1 (Homo sapiens) (Q5JTV8 whole entry, looked up): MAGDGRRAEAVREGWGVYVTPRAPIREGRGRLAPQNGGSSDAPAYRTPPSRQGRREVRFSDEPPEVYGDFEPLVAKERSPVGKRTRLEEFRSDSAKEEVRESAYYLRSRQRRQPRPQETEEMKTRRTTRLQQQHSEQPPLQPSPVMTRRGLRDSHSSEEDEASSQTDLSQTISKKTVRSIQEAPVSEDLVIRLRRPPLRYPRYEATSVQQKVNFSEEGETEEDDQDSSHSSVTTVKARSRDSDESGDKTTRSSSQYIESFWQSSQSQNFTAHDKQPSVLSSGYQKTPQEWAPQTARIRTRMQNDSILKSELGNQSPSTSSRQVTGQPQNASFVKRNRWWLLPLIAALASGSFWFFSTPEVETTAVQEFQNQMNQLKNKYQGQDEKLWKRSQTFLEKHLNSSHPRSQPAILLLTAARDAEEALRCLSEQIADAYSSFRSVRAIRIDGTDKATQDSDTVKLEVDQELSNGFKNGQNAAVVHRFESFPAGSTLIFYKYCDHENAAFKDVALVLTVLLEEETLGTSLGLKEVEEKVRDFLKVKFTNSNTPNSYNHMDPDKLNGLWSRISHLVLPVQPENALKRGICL
The target of test [20] is Alpha-bungarotoxin (Bungarus multicinctus) (UniProt P60615). The experiment in a line: compounds binding labelled alpha-BTX control protein – biochemical, small-molecule microarray, Alexa647 label, 635/667 nm fluorescence, artefact control for SMM control protein annotation, profiling panel (AID 1117). The note with it: alpha-BTX-A647 binding fluorescence, higher = more signal.
Sequence of Alpha-bungarotoxin (Bungarus multicinctus) (P60615 whole entry, looked up): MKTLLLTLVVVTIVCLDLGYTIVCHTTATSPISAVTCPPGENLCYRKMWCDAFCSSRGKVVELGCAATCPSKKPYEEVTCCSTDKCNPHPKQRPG

On to `CC(C)NC(=O)[C@@]1(C)c2ccccc2C(=O)N(Cc2cc(F)cc(C(F)(F)F)c2)[C@H]1c1ccc(CO)cc1`, for which the composite z-score came out at 0.442 in test [1]; 0.574 in test [2]; 0.384 in test [3]; 1.27 in test [5]; 0.917 in [6]; 0.655 in [7]. The composite z-score in test [8] is 0.57; in test [9] it was -0.12; in [10], 0.858; in [11] it was 1.3; in test [13], -0.0164; in test [14] it was 0.304. In addition, the composite z-score in [15] was 0.418; in [16], -0.0165; in test [17], -0.121; in test [18], -0.347; in [19], 0.363; in [20], 1.16. Moreover, the z-score in test [4] was -0.0501 (inactive); in test [12], 0.0589.
Take `COc1ccc(O[C@H]2C=C[C@@H](c3ccccc3)O[C@@H]2COC(=O)CCC(C)=NOCC[C@@H]2C=C[C@H](OC(C)=O)[C@@H](COC(C)=O)O2)cc1`: the composite z-score in test [1] was 0.868; in [2], -0.0184; in test [3], -0.483; in [5], -0.249; in [6], -0.362; in [7], 0.275. Also, the composite z-score in [8] was 0.415; in test [9] it was 0.371; in [10], 1.22; in test [11], -0.119; in [13], 0.347; in test [14], -1.02. In addition, the composite z-score in [15] was -1.27; in test [16], 0.0495; in test [17] it was 0.199; in test [18], 0.0301; in test [19] it was 0.781; in [20] it was -0.0704. In addition, the z-score was -0.484 (inactive) in test [4] and -1.1 in [12].
Consider `CN1C(=O)C2C=CC(C(O)C(c3ccccc3)c3ccccc3)N(NC(=O)OC(C)(C)C)C2C1=O` (stereo not given), for which the composite z-score in test [1] worked out at 1.46; in [2] it was 1.21; in test [3] it was 1.22; in test [5] it was 1.03; in [6], 1.12; in test [7], 0.341. Moreover, the composite z-score in test [8] was 1.24; in test [9] it was 0.452; in [10], -0.109; in test [11], 1.32; in [13], -0.0483; in [14], 2.75. Further, the composite z-score in test [15] was 1.09; in [16], 0.306; in test [17] it was 0.915; in [18], 2.09; in [19], 2.59; in [20], 2.04. Moreover, the z-score in [4] is 1.71 (inactive); in [12] it was -0.527.
On to `COc1ccc(O[C@@H]2[C@H](O)CO[C@H]2C=CC#Cc2ccccc2)cc1`, for which the composite z-score in test [1] is 1.32; in [2], -0.477; in test [3] it was -0.716; in [5], 0.199; in [6], -0.207; in test [7], -0.352. The composite z-score in [8] is 0.103; in test [9], 0.438; in [10], 0.539; in test [11], -0.289; in [13], 0.347; in test [14] it was -0.414. For the same compound, the composite z-score in test [15] was -0.789; in test [16], -0.1; in [17] it was -0.138; in [18] it was -0.234; in test [19], 0.17; in test [20] it was -0.891. Besides, the figures for the z-score in test [4] and in test [12] were 0.167 (inactive) and -0.0351, respectively.
With `CC(C)[C@H](NC(=O)OC(C)(C)C)[C@@H](O)CC(=O)OC(C)(C)C`, the composite z-score in test [1] was -1.02; in [2], -0.298; in test [3], -0.215; in [5], -0.658; in [6] it was -1.38; in [7], -0.664. In addition, the composite z-score in test [8] was -0.746; in test [9] it was -0.327; in test [10] it was 0.0055; in [11], -2.46; in [13] it was -0.428; in [14], -0.32. Also, the composite z-score in test [15] is -0.275; in test [16], -0.0977; in test [17], -0.147; in test [18], -0.241; in test [19] it was -0.68; in [20] it was -0.232. For the same compound, the results for the z-score in [4] and in [12] were -0.566 (inactive) and -0.59, respectively.
As to `C=CC[C@@H]1C=C[C@H](ON=Cc2ccc(C(=O)N3[C@H](c4ccc(C)cc4)[C@@H](C)CC[C@H]3C(=O)OC)cc2)[C@@H](CO)O1`, the composite z-score in [1] is 0.608; in test [2] it was -0.313; in test [3] it was -0.422; in [5], 0.59; in [6], 0.363; in [7] it was 0.475. In addition, the composite z-score in test [8] was 0.609; in [9], 0.381; in test [10], 0.694; in test [11] it was 0.792; in test [13] it was 0.432; in [14] it was -0.36. Besides, the composite z-score in test [15] is -0.621; in [16], -0.148; in test [17], -0.16; in test [18], -0.0337; in [19], 0.0268; in [20] it was -0.255. Also, the z-score in test [4] was -0.0467 (inactive); in test [12] it was -1.52.
